Screens (PubChem BioAssay)
In the library only some 2.2% were active in any assay of this set; here they are far more common.
LGR2 inh – Drosophila LGR2 receptor signaling inhibition. HEK293 LGR2, CRE-luciferase, bursicon-stimulated, 4 h. inhibition, % at 9.99 µM. hit rate 0.35% among 380,000. AID 720647;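 active means drop in luminescence signal, shown as inhibition above about 50% in the replicate tests, limit read from the data, passing the limit was not always enough; inconclusive means probably only some replicates passing the limit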;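 further: agonist challenge used bursicon conditioned medium at about half maximal strength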
TRPM1 prom inh – reduces MITF-dependent TRPM1 promoter luciferase signal; AID 488899; inhibition, % at 12.5 µM; SK-MEL-5 TRPM1 promoter luciferase, 24 h; hit rate 0.83% among 330,000;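 active means mean inhibition across replicates of 60% or more, whatever share of single replicates reaches that level; inconclusive means some that reach 60%, reason not given; inactive means mean inhibition across replicates below 60%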
PGC1a acetyl inh – PGC1a acetylation modulation, inhibitor mode; hit rate 0.17% among 350,000; inhibition, % at 15.6 µM; U2OS PGC1a acetylation, AlphaScreen anti-acetyl-lysine; with virally co-expressed GCN5 acetyltransferase;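 active means every replicate shows inhibition of at least 40%; inconclusive means mean inhibition at least 40% but some replicate below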
EWS-Fli inh – inhibitors of EWS/Fli oncoprotein transcriptional activity. A673 NR0B1-luciferase reporter, viability-normalised. inhibition, % at 12.6 µM. hit rate 0.67% among 350,000;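 active means mean inhibition of at least 50% after viability correction, with every replicate also passing that limit; inconclusive means mean reaches 50% but only one of two replicates passes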;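 further: firefly luciferase signal divided by Alamar Blue viability fluorescence both relative to DMSO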
PAX8 reporter – lowers PAX8-driven luciferase in RMG-I cells | RMG-I TPO-luciferase reporter, SteadyGlo, 24 h | AID 652154 | hit rate 1.2% among 360,000 | inhibition, % at 12.6 µM;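 active means mean replicate inhibition at least 60% with every replicate also reaching 60%; inconclusive means only one of the two criteria is met; inactive means mean below 60% and not all replicates reaching 60%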;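 further: luciferase light reporting Pax8 driven TPO promoter activity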
EBV LMP1 NFkB – reduces LMP1-driven NF-kappaB luciferase signal | LMP1-induced NF-kappaB luciferase reporter cells, luminescence | inhibition, % at 12.5 µM | hit rate 0.69% among 350,000 | AID 504558; in the data active means inhibition above about 41%; inconclusive means no clear call, values can overlap the other calls
Hits are given with their value; – = inactive; ? = inconclusive; · = no result shown.

SMILES	LGR2 inh	TRPM1 prom inh	PGC1a acetyl inh	EWS-Fli inh	PAX8 reporter	EBV LMP1 NFkB
O=[N+]([O-])c1ccc2c(c1)oc1ccccc12	·	–	–	·	–	–
COCC(=O)N1[C@H](CO)[C@@H]2c3ccccc3N(C(=O)Nc3ccccc3F)C[C@@H]21	–	·	–	–	–	·
O=C1CN(S(=O)(=O)Cc2ccccc2)C[C@@H]2[C@@H](c3ccc(C#CC4CC4)cc3)[C@@H](CO)N12	–	·	–	–	79.2	·
Cc1cc(/C(N)=N/OC(=O)c2ccccc2Cl)no1	84	–	–	–	–	–
CCOC(=O)Cc1ccc(NC(=O)c2ccc(C(C)(C)C)cc2)cc1	·	–	–	·	·	–
COc1ccc(NC(=O)Nc2ccc3c(c2)C(=O)N([C@@H](C)CO)C[C@@H](C)[C@@H](CN(C)Cc2ccc(-c4ccccc4)cc2)O3)cc1	–	·	–	–	·	·
CCn1c(=O)cc(C(=O)OC)sc1=Nc1ccc(F)c(F)c1	?	–	·	–	–	84
O=[N+]([O-])c1ccc(O)c(/C=N/Nc2ccccn2)c1	–	65	–	–	71	47
O=C(Nc1ccc(-c2nc3ccccc3s2)cc1)C1=COCCO1	95	–	·	·	–	72
COc1ccc(C(=O)Nc2nnc(-c3ccco3)s2)cc1	81.5	–	–	·	·	–
OCCN(Cc1ccccc1)CC1CCCCC1	–	–	56.6	·	·	–
COc1ccccc1NC(=O)N[C@@H]1CC[C@H](CCn2cc(-c3cccnc3)nn2)O[C@H]1CO	–	·	–	–	–	·
COc1ccc(COc2cc(-c3cccc(OC)c3)nc3ccc(NC(=O)c4ccc(OC)cc4)cc23)cc1	–	–	·	–	78	–
COc1cc(-c2cnc3c(NC=O)cc(-c4ccc(S(C)(=O)=O)cc4)cn23)cc(OC)c1OC	–	·	–	–	62	·
CC(C)CNc1ncnc2c1ncn2[C@H]1CN(Cc2ccco2)C[C@@H](CO)O1	–	·	–	–	83.6	·
C[C@@H]1CN([C@H](C)CO)C(=O)c2cc(NC(=O)CCCN(C)C)ccc2O[C@@H](C)CCCCO[C@@H]1CN(C)C(=O)Nc1ccccc1	–	·	–	–	–	·
CCN(CC)S(=O)(=O)c1ccc(NC(=O)Nc2cccc(C(F)(F)F)c2)cc1	·	60	–	·	·	–
COCCNC(=O)C[C@@H]1C[C@@H]2c3cc(NC(=O)Nc4ccccc4F)ccc3O[C@@H]2[C@H](CO)O1	–	·	–	–	–	·
Cc1cc2ccccn2c1C(=O)c1ccc([N+](=O)[O-])o1	–	–	–	–	73.2	–
Cc1ccc(-c2c[n+](Cc3ccc(Cl)c(Cl)c3)c3n2CCC3)cc1	–	72	·	·	80	–
CCCCN1C2CCCC1CC(NC(=O)C1CCCCC1)C2 (configuration not stated)	·	–	–	·	–	51.4
COc1ccc(-c2cnc3c(NC=O)cc(-c4cc(OC)c(OC)c(OC)c4)cn23)cc1OC	–	·	–	–	–	·
O=C(Nc1ccc2c(c1)nc1n2CCOC1)c1ccco1	·	–	–	·	–	–
CN(CCNC(=O)C1CCN(S(=O)(=O)N2CCOCC2)CC1)CCc1ccccc1	–	–	–	·	·	41
CC(C)COC(=O)N(C)C[C@H]1OCc2ccccc2-c2c(n(C)c3ccccc23)C(=O)N([C@H](C)CO)C[C@@H]1C	–	·	–	–	–	·
SMILES	LGR2 inh	TRPM1 prom inh	PGC1a acetyl inh	EWS-Fli inh	PAX8 reporter	EBV LMP1 NFkB
CCCC(=O)Nc1ccc2c(c1)OC[C@@H](C)N(Cc1ccccn1)C[C@@H](C)[C@H](OC)CN(C)C2=O	–	·	–	–	–	·
COc1ccc(S(=O)(=O)N(C)C[C@H]2OCCCC[C@H](C)Oc3ccc(NS(=O)(=O)c4ccc(Cl)cc4)cc3C(=O)N([C@@H](C)CO)C[C@@H]2C)cc1	–	·	–	–	–	·
COc1ccc2cc3c(N)nn(C(=O)c4ccc(F)cc4)c3nc2c1	–	–	–	–	–	–
CCCC(=O)Nc1ccc2c(c1)C(=O)N(C)[C@@H]1CC[C@H](CC(=O)NCCc3ccccc3)O[C@@H]1CO2	–	·	–	–	–	·
C[C@@H]1CN([C@@H](C)CO)S(=O)(=O)c2ccc(C3=CCCCC3)cc2O[C@@H]1CN(C)C(=O)C1CCCCC1	–	·	–	–	·	·
O=[N+]([O-])c1cc2c(ccc3occc32)o1	–	·	·	–	106.9	·
CCCC(=O)N1CCN(c2ccc(NC(=O)c3ccc(Br)o3)cc2)CC1	·	–	–	·	·	–
O=[N+]([O-])c1ccc(N=Nc2ncc[nH]2)cc1	–	–	·	63	74	–
CCC(=O)OCC(=O)N=c1sccn1Cc1ccccc1Cl	–	–	–	–	–	–
BrC(=C\c1ccccc1)/C=N/Nc1ccc2nncn2n1	–	–	–	–	–	–
CCCN1C[C@H](C)[C@H](OC)CN(C)C(=O)c2cc(NC(=O)Nc3c(C)noc3C)ccc2OC[C@@H]1C	–	·	–	–	–	·
Cc1cc(=O)oc(C)c1C(=O)NCCCN1CCN(c2ccc(F)cc2)CC1	·	–	–	·	·	–
C[C@@H]1CN([C@H](C)CO)C(=O)c2cc(NS(=O)(=O)c3ccc(Cl)cc3)ccc2O[C@@H](C)CCCCO[C@@H]1CN(C)C(=O)NC1CCCCC1	–	·	–	–	–	·
COc1ccc(C(=O)O/N=C(\N)c2ccccn2)c(OC)c1	82	–	·	–	–	–
O=C(C[C@H]1CC[C@@H]2[C@H](COC[C@@H](O)CN2Cc2cc(F)cc(F)c2)O1)NCc1cccc(F)c1	–	·	–	–	–	·
Cc1nn(-c2ccccc2)c(Cl)c1CN(C(=O)CCl)c1ccc(Cl)cc1	–	91	·	·	100	–
COc1cc(CN2CCN(Cc3ccc(C(F)(F)F)cc3)CC2)cc(OC)c1OC	–	–	·	–	–	–
CCC(=O)N(C)/C=C1\Sc2ccccc2C1=O	–	–	–	·	·	76
CCOC(=O)N1C/C(=C\c2ccccc2)C(=O)/C(=C/c2ccccc2)C1	–	104	–	–	–	–
Cc1ccc(C(=O)/C=C/C(=O)c2ccc(C)cc2)cc1	–	–	–	–	–	45.0
CCCCCCN(C(=O)CCCN1C(=O)NC(c2ccc(-c3ccccc3)cc2)C(C(=O)OCc2ccccc2)=C1C)C(C)C(=O)NCCCC (configuration not stated)	–	–	·	–	99	–
C[C@H](CO)N1C[C@H](C)[C@@H](CN(C)Cc2ccc(-c3ccccc3)cc2)Oc2ccc(NC(=O)C3CCCCC3)cc2CC1=O	–	·	–	–	–	·
Cc1ccc(/C=C/C(=O)N2CCN(S(=O)(=O)c3ccc(C)c(C)c3)CC2)o1	–	–	–	·	–	–
